According to PubChem BioAssay (EPA / NIEHS):
Inconclusive results are not listed. More than one record can exist for a structure, and the calls need not agree. The source made the active and inactive calls. The calls were made as follows: active = hit-call score of the fitted dose curve at least 0.9, where 1 is the maximum; inconclusive = response in the unintended direction; inactive = score below 0.9. Where a SMILES comes first, the peptide text is derived from it. [ ]: non-standard residue; d: D form. pGlu = O=C1CC[C@@H](C(=O)O)N1

Each compound was assayed against Cellular tumor antigen p53 (Homo sapiens) (UniProt P04637) (assay: TOX21_p53_BLA_p4_ratio: Tox21 HCT-116 p53 Agonism Beta-lactamase Assay, Ratio, Phase 4 (AID 2283601)).
Cellular tumor antigen p53 (Homo sapiens), sequence (P04637 whole entry, looked up): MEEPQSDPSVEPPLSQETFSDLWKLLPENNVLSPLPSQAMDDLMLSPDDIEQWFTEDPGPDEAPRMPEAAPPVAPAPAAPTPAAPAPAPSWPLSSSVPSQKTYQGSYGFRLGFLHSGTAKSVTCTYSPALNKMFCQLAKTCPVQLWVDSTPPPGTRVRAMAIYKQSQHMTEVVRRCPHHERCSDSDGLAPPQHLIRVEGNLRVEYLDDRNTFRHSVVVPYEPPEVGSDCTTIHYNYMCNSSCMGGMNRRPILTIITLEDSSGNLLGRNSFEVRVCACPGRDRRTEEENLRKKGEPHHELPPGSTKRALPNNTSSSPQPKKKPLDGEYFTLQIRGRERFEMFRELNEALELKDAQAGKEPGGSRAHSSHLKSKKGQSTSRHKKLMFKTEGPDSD
In short: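 Signal is the blue/green (460nm/530nm) ratio of cleaved versus uncleaved CCF4-AM substrate, read after 2 h substrate loading. Cells were HCT116 carrying the p53-responsive beta-lactamase reporter, dosed 16 h at 37C, 5% CO2; CellTiter-Glo measured in parallel.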
CC[C@H](C)[C@H](NC(=O)[C@H](Cc1ccccc1)NC(=O)[C@H](C)NC(=O)[C@H](CC(=O)O)NC(=O)[C@H](CCCCN)NC(=O)[C@H](CO)NC(=O)[C@@H]1CCCN1C(=O)[C@@H]1CCC(=O)N1)C(=O)NCC(=O)N[C@@H](CC(C)C)C(=O)N[C@@H](CCSC)C(N)=O ([pGlu]PSKDAFIGLM-NH2) was tested, and the outcome was “inactive”.
For Oc1ccc(-c2ccc(O)cc2)cc1, the AC50 was 46.8 µM (active).
With CCCCC(=O)N(C)C the outcome was “inactive”.
In the case of CC(O)Cn1cnc2c1c(=O)n(C)c(=O)n2C (centres undefined), the outcome is reported as “inactive”.
CSc1ccc(C(=O)c2[nH]c(=O)[nH]c2C)cc1 was tested, and the outcome was “inactive”.
In the case of CCCCCCCC/C=C\CCCCCCCCCCCC(=O)O, the outcome is reported as “inactive”.
In the case of OC(CN1CCCCC1)c1cc(-c2ccccc2)on1 (centres undefined), the outcome is reported as “inactive”.
With NS(=O)(=O)c1cc(C(=O)O)cc(N2CCCC2)c1Oc1ccccc1 the outcome was “inactive”.
For OC[C@H]1O[C@@H](O[C@@H]2[C@@H](CO)O[C@](O)(CO)[C@H]2O)[C@H](O)[C@@H](O)[C@H]1O, the outcome was “inactive”.
With CCOC(=O)O[C@]1(C(=O)COC(=O)CC)CC[C@H]2[C@@H]3CCC4=CC(=O)C=C[C@]4(C)[C@H]3[C@@H](O)C[C@@]21C the outcome was “inactive”.
CC1=C(C/C=C(\C)CCC[C@H](C)CCC[C@H](C)CCCC(C)C)C(=O)c2ccccc2C1=O was tested, and the outcome was “inactive”.
With C[Si](C)(C)Cl the outcome was “inactive”.
In the case of O=C(O)c1ccc(Cl)cc1Cl, the outcome is reported as “inactive”.
With CC(=O)Nc1ccc(OC(C)=O)cc1 the outcome was “inactive”.
In the case of O=[Se](O)O, the outcome is reported as “inactive” and the AC50 is reported as 4.23 µM (active).
C[C@@H](CN(C)C)CN1c2ccccc2Sc2ccccc21 was tested, and the outcome was “inactive”.
CC(=O)O[C@H]1C[C@@H]2CC[C@@H]3[C@H](CC[C@@]4(C)[C@H]3C[C@H](N3CC[N+](C)(C)CC3)[C@@H]4OC(C)=O)[C@@]2(C)C[C@@H]1N1CC[N+](C)(C)CC1 was tested, and the outcome was “inactive”.
In the case of CCCCCCCCCC#N, the outcome is reported as “inactive”.
CC(C)CNCC(C)C was tested, and the outcome was “inactive”.
For CCC(O)C(C)(C)C (centres undefined), the outcome was “inactive”.
In the case of C[C@H](CCC(=O)O)[C@H]1CC[C@H]2[C@@H]3CC[C@@H]4C[C@H](O)CC[C@]4(C)[C@H]3C[C@H](O)[C@]12C, the outcome is reported as “inactive” and the AC50 is reported as 87.2 µM (active).
O=C(O)CCC(=O)Nc1ccc(S(=O)(=O)Nc2nccs2)cc1 was tested, and the outcome was “inactive”.
